Results: PubChem BioAssay (Tox21)
“And” between values parts separate entries of the source, which are not always exact repeats. Equal values may be shown once. Inconclusive results are not listed. The source made the active and inactive calls. Unless noted, calls follow the shape of the dose curve; as a rule, active = well fitted curve in the direction sought with a large enough effect in the repeat runs; inconclusive = weak or mixed curves; inactive = no such curve, though single readings can be large; an effect the other way counts as inactive or inconclusive.

Legend:
[1] = qHTS assay to identify small molecule antagonists of the androgen receptor (AR) signaling pathway using the MDA cell line in the presence of 0.5 nM R1881 - cell viability counter screen (AID 1259242); also: nearly all actives have a fitted effect of over 45% in size
In short: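 Cells seeded at 3,000/well and allowed 5 hr at 37C, 0% CO2 before compound transfer and R1881 (0.5 nM final) addition; 16 hr later, live-cell protease fluorescence indicated cytotoxicity.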

[2] = biological target: Androgen receptor (Homo sapiens) (UniProt P10275); experiment: qHTS assay to identify small molecule antagonists of the androgen receptor (AR) signaling pathway using the MDA cell line in the presence of 0.5 nM R1881 (AID 1259243); also: nearly all actives have a fitted effect of over 50% in size
Chain of Androgen receptor (Homo sapiens) (P10275 whole entry, looked up): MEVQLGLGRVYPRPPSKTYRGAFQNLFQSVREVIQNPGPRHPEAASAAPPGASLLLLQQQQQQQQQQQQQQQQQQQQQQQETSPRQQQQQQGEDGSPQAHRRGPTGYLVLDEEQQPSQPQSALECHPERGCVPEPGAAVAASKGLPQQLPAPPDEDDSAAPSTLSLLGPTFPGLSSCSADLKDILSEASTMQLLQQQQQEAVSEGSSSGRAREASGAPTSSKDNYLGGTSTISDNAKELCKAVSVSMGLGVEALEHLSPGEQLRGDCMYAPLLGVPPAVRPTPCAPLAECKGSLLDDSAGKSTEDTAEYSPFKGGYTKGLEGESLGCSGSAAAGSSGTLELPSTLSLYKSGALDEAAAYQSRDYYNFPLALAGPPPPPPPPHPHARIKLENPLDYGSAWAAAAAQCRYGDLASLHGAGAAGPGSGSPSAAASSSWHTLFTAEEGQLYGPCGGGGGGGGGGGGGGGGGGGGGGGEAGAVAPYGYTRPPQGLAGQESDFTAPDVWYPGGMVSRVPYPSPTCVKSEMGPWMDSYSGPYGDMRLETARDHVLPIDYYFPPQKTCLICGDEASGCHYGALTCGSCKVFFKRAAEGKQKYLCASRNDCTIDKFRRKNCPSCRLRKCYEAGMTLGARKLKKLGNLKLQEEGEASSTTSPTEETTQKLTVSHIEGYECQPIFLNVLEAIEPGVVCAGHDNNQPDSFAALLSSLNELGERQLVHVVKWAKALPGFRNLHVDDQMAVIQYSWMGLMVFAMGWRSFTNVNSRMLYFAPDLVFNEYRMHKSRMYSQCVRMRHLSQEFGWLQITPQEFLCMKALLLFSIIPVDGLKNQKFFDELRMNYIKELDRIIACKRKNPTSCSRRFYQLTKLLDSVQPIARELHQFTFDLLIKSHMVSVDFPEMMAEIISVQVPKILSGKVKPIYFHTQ
In short: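 Luminescence from an AR/GR-responsive MMTV-luciferase construct in MDA-kb2 breast carcinoma cells, read 30 min after ONE-Glo, following 16 hr co-treatment with compounds and 0.5 nM R1881.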

[3] = biological target: Estrogen receptor (Homo sapiens) (UniProt P03372); experiment: qHTS assay to identify small molecule antagonists of the estrogen receptor alpha (ER-alpha) signaling pathway using the BG1 cell line in the presence of 0.1 nM 17-beta-estradiol (AID 1259244); also: nearly all actives have a fitted effect of over 50% in size
Chain of Estrogen receptor (Homo sapiens) (P03372 whole entry, looked up): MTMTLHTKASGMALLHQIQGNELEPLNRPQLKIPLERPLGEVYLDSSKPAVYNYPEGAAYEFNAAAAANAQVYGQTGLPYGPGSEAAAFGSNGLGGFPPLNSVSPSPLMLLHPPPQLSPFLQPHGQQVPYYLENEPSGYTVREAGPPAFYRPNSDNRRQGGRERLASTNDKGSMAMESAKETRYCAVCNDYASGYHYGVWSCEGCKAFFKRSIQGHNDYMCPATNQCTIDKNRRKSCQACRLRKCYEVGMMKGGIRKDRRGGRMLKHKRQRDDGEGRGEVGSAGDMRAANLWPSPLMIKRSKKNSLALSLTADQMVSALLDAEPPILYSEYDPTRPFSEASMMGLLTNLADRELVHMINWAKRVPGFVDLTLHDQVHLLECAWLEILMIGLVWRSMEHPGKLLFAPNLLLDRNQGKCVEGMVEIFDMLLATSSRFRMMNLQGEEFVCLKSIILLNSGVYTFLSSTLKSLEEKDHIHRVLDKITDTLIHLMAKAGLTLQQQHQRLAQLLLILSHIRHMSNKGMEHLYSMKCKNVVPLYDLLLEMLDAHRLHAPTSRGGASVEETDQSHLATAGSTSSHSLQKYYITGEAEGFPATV
In short: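 Luciferase signal from VM7Luc4E2 ERE-reporter cells, co-dosed with test compound and 0.1 nM final 17beta-estradiol for 22 h, read with ONE-Glo.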

[4] = qHTS assay to identify small molecule phospholipidosis (PLD) inducers (AID 1259344; active = well fitted curve in the direction sought with a large enough effect; an effect the other way counts as inactive or inconclusive)
In short: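 Read-out is LipidTOX Red fluorescence (ex 595/em 615) imaged in HepG2 cells after 24 h compound exposure at 37 C, with Hoechst nuclear counterstain (ex 352/em 461) allowing per-cell normalisation.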

[5] = qHTS assay to identify small molecule HDAC inhibitors (AID 1259364);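 also: wild-type HCT-116 cells with endogenous class I/II HDAC activity; top concentration of the series differs between compounds; nearly all actives have a fitted effect of over 45% in size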
In short: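 HCT-116 wt cells, 1,500/well, overnight attach. Compounds (DMSO) 2 h, 37 °C. HDAC-Glo I/II, 30 min RT. Luminescence.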

[6] = qHTS assay to identify small molecule HDAC inhibitors - cell viability counter screen (AID 1259365); also: series mostly up to about 92 µM; nearly all actives have a fitted effect of over 50% in size
In short: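 Counter screen in wild-type HCT-116 cells: compounds dissolved in DMSO are pin-transferred onto overnight-plated cells and left 2hr at 37C. ATP-based CellTiter-Glo luminescence then measures viable cells.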

[7] = qHTS assay to identify small molecule agonists of the sonic hedgehog signaling (Shh) pathway - cell viability counter screen (AID 1259366); also: nearly all actives have a fitted effect of over 50% in size; also: potency is read from the fitted curve at half-maximal effect
In short: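 Cells are plated at 2,000 per well and left 4hr at 37C, 5% CO2 before compound addition. After 23hr of treatment, CellTiter-Fluor reagent is added for 1hr at 37C and fluorescence is measured.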

[8] = qHTS assay to identify small molecule antagonists of the sonic hedgehog signaling (Shh) pathway - cell viability counter screen (AID 1259367); also: nearly all actives have a fitted effect of over 55% in size
In short: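 Fluorescence read-out (CellTiter-Fluor, 1 hr at 37C) taken after 23 hr compound treatment of 3T3 Gli1-Luc cells stimulated with conditioned medium. Cells were seeded at 2,000 per well and pre-incubated 4 hr.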

[9] = qHTS assay to identify small molecule agonists of the sonic hedgehog signaling (Shh) pathway (AID 1259368; calls by dose curve;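 also: NIH/3T3-derived 3T3Gli1-Luc cells carrying a stable Gli1-driven firefly luciferase reporter; series mostly up to about 92 µM; nearly all actives have a fitted effect of over 15% in size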)
In short: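 Following a 24 hr incubation with DMSO-dissolved compounds at 37 C, 5% CO2, Gli1-Luc NIH/3T3-derived cells received luciferase reagent for 30 min at room temperature prior to luminescence measurement.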

[10] = qHTS assay to identify small molecule antagonists of the sonic hedgehog signaling (Shh) pathway (AID 1259369; calls by dose curve; also: nearly all actives have a fitted effect of over 45% in size; also: potency is read from the fitted curve at half-maximal effect)
In short: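 Read-out is luminescence from a firefly luciferase gene controlled by the Gli1 response element, in 3T3Gli1-Luc cells pre-incubated 4hr then exposed to compounds and conditioned medium for 24hr.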

[11] = qHTS assay to identify small molecule agonists of the androgen receptor (AR) signaling pathway in the presence of an antagonist - cell viability counter screen (AID 1259379); also: nearly all actives have a fitted effect of over 25% in size; also: potency is read from the fitted curve at half-maximal effect;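 as to activity change, negative = cytotoxicity: MDA-kb2 human breast cancer cells carrying an MMTV luciferase reporter; series mostly up to about 92 µM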
In short: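 Each compound was tested at 15 concentrations on MDA-kb2 cells in the presence of 3.0uM nilutamide. Viability was measured by CellTiter-Fluor fluorescence after a 16 hr incubation at 37C in a CO2-free atmosphere.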

[12] = qHTS assay to identify small molecule agonists of the estrogen receptor beta (ER-beta) signaling pathway - cell viability counter screen (AID 1259380); also: nearly all actives have a fitted effect of over 30% in size; also: potency is read from the fitted curve at half-maximal effect
In short: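 Compounds dissolved in DMSO were pin-transferred onto ER-beta-UAS-bla HEK293T cells that had settled 6 hr, and exposure ran 16 hr at 37C. Following the reporter read, CellTiter-Glo luminescence after 30 min at room temperature indicated cytotoxicity.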

[13] = biological target: Androgen receptor (Homo sapiens) (UniProt P10275); experiment: qHTS assay to identify small molecule agonists of the androgen receptor (AR) signaling pathway in the presence of an antagonist (AID 1259381; calls by dose curve; also: nearly all actives have a fitted effect of over 15% in size)
In short: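 Plated MDA-kb2 cells (3,000/well) were pre-incubated 5hr, given nilutamide (3.0uM final) or buffer, then dosed with compounds in DMSO at 15 concentrations. Luciferase activity was quantified by luminescence after 16hr at 37C.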

[14] = qHTS assay to identify small molecule agonists or antagonists of the thyroid stimulating hormone receptor (TSHR) signaling pathway - wild type cell line counter screen (AID 1259384; calls by dose curve)
In short: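 Wild-type Hek293 cells, 800/well, 18 h at 37C, then compound with Ro20-1724 for 30 min RT. cAMP by HTRF (cAMP-d2/anti-cAMP cryptate), 1 h RT, fluorescence read. 15 concentrations, triplicates.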

[15] = biological target: Thyrotropin receptor (Homo sapiens) (UniProt P16473); experiment: qHTS assay to identify small molecule antagonists of the thyroid stimulating hormone receptor (TSHR) signaling pathway (AID 1259385; calls by dose curve; also: nearly all actives have a fitted effect of over 20% in size; also: potency is read from the fitted curve at half-maximal effect)
Chain of Thyrotropin receptor (Homo sapiens) (P16473 whole entry, looked up): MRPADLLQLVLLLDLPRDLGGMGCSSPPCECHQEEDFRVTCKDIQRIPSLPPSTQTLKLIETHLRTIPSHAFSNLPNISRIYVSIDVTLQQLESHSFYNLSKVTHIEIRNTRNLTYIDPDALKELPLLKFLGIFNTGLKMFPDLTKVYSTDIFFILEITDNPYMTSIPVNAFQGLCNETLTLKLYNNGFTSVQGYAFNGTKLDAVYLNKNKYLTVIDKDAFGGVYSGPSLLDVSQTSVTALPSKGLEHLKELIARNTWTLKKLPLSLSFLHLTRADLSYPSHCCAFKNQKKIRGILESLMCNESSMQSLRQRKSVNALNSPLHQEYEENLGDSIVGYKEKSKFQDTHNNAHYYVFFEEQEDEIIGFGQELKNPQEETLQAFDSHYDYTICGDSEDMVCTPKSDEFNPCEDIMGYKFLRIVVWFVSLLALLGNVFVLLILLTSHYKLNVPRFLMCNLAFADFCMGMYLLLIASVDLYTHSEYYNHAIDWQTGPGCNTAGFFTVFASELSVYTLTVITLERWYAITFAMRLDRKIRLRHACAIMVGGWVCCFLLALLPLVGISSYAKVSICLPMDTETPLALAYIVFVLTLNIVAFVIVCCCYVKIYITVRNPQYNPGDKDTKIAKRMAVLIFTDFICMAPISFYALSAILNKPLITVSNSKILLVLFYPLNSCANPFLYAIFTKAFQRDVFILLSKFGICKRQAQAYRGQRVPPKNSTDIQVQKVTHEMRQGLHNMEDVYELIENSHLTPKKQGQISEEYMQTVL
In short: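 TSHR-HEK293 cells (800/well) plated 18 h, then compounds with Ro20-1724 and TSH at 1.5 ng/mL final, 30 min at room temperature. cAMP quantified by HTRF (cAMP-d2/anti-cAMP-cryptate, 1 h); 15 concentrations in triplicate.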

[16] = qHTS assay to identify small molecule antagonists of the estrogen receptor alpha (ER-alpha) signaling pathway using the BG1 cell line in the presence of 0.1 nM 17-beta-estradiol - cell viability counter screen (AID 1259241); also: nearly all actives have a fitted effect of over 40% in size
In short: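 Cells were plated and left 24 hr, compounds in DMSO were pinned in, 17beta-estradiol was added to 0.1 nM final, and after 22 hr CellTiter-Fluor reagent was added for 30 min before fluorescence was read.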

[17] = qHTS assay to identify small molecule antagonists of the estrogen receptor beta (ER-beta) signaling pathway - cell viability counter screen (AID 1259382); also: nearly all actives have a fitted effect of over 55% in size; also: potency is read from the fitted curve at half-maximal effect; as to activity change, negative = cytotoxicity: series mostly up to about 92 µM
In short: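 CellTiter-Glo ATP luminescence measured after the LiveBLAzer read in the same wells; ER-beta-UAS-bla HEK293T cells, 16 hr compound treatment with 1nM 17-beta-estradiol agonist at 37C, 5% CO2.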

[18] = biological target: Estrogen receptor (Homo sapiens) (UniProt P03372); experiment: qHTS assay to identify small molecule agonists of the estrogen receptor alpha (ER-alpha) signaling pathway in the presence of an antagonist (AID 1259383; calls by dose curve; also: top concentration of the series differs between compounds; nearly all actives have a fitted effect of over 15% in size)
In short: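 Luminescent ERE-luciferase reporter, VM7Luc4E2 cells (endogenous ER-alpha); 10.0nM ICI-182,780 final; 15-point compound titration; 22hr at 37C; ONE-Glo, 30min RT.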

[19] = biological target: Estrogen receptor beta (Homo sapiens) (UniProt Q92731); experiment: qHTS assay to identify small molecule agonists of the estrogen receptor beta (ER-beta) signaling pathway (AID 1259377; active = well fitted activation curve with a large enough effect in the signal ratio in the repeat runs, not every such curve was filed as active; the % refers to the signal ratio)
Chain of Estrogen receptor beta (Homo sapiens) (Q92731 whole entry, looked up, the tested form may be a part): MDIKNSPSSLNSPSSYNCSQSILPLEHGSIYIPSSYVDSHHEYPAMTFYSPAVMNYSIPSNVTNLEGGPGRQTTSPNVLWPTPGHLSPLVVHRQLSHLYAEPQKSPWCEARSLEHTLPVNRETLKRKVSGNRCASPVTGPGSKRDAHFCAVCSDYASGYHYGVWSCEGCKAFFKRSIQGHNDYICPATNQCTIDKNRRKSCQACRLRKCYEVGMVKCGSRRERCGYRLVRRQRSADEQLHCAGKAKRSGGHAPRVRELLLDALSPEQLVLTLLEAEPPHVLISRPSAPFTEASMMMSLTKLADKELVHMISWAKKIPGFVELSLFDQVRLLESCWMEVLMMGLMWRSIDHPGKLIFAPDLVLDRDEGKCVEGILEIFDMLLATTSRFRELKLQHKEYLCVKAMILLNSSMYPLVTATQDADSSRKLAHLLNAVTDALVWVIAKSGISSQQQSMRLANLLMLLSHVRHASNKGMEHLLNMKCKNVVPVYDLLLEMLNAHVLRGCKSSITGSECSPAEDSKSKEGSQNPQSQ
In short: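 Agonist mode cell assay in GripTite HEK293T cells expressing an ER-beta fusion that drives beta-lactamase from an Upstream Activator Sequence; 16 hr compound exposure at 37C, then 2 h LiveBLAzer B/G FRET substrate at room temperature, fluorescence read-out.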

[20] = biological target: Estrogen receptor beta (Homo sapiens) (UniProt Q92731); experiment: qHTS assay to identify small molecule antagonists of the estrogen receptor beta (ER-beta) signaling pathway (AID 1259378; active = well fitted inhibition curve with a large enough effect in the signal ratio in the repeat runs, not every such curve was filed as active; the % refers to the signal ratio)
In short: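 ER-beta-UAS-bla HEK293T cells in 2% charcoal-stripped FBS medium treated with compound plus 1nM final 17-beta-estradiol for 16 hr at 37C. Beta-lactamase reporter read by FRET substrate fluorescence after 2 hours at room temperature.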
% is scaled to controls: 0 for no effect and ±100 for the full control effect.

CCC1(C2=NCCN2)Cc2ccccc2O1 (configuration not stated)
inactive: Potency [1] | Potency [2] | Potency [3] | outcome [4] | Potency [5] | Potency [6] | Potency [7] | Potency [8] | Potency [9] | Potency [10] | Potency [11] | Potency [12] | Potency [13] | outcome [14] | Potency [15]

COc1cc(CC(C)N)c(OC)cc1Br (configuration not stated)
active: Potency [10] 15.9 µM | Potency [12] 63.2 µM
inactive: Potency [16] | Potency [3] | Potency [5] | Potency [6] | Potency [7] | Potency [8] | Potency [9] | Potency [11] | outcome [14] | Potency [15]

O=[N+]([O-])/C=C/c1ccccc1
active: Potency [7] 5.54 µM and 10.9 µM | Potency [11] 44 µM and 68.6 µM | Potency [15] 27.8 µM and 21.7 µM
inactive: Potency [16] | Potency [5] | Potency [8] | Potency [9] | Potency [17] | outcome [14]

CC(C)c1ccc(OP(=O)(Oc2ccc(C(C)C)cc2)Oc2ccc(C(C)C)cc2)cc1
active: Potency [10] 13.8 µM and 12.2 µM and 15.3 µM | Potency [12] 21.8 µM and 27.3 µM and 21.7 µM | Potency [17] 27.5 µM and 30.6 µM
inactive: Potency [16] | Potency [3] | Potency [5] | Potency [6] | Potency [7] | Potency [8] | Potency [9] | Potency [11] | outcome [14] | Potency [15]

O=C1CC[C@@]2(O)[C@H]3Cc4ccc(O)c5c4[C@@]2(CCN3CC2CC2)[C@H]1O5
inactive: Potency [16] | outcome [4] | Potency [6] | Potency [7] | Potency [8] | Potency [9] | Potency [11] | Potency [17] | outcome [14] | Potency [15]

CC(Cc1ccccc1)NCc1ccccc1Cl (configuration not stated)
inactive: Potency [16] | Potency [3] | outcome [4] | Potency [5] | Potency [6] | Potency [7] | Potency [8] | Potency [9] | Potency [10] | Potency [11] | Potency [12] | Potency [17] | Potency [18] | outcome [14] | Potency [15]

CN(C1CCCCC1)C1CCCCC1
inactive: Potency [1] | Potency [2] | Potency [3] | Potency [5] | Potency [6] | Potency [7] | Potency [8] | Potency [9] | Potency [10] | Potency [19] | Potency [20] | Potency [11] | Potency [12] | Potency [13] | Potency [17] | outcome [14] | Potency [15]

CCCCCCCCCCCCN=C(N)N
inactive: activity change, negative = cytotoxicity [16] 2.27% [at 3.27 µM] | activity change, negative = cytotoxicity [6] -3.51% [at 3.27 µM] | viability change, negative = cytotoxic [7] 23.3% [at 3.27 µM] | viability change, negative = cytotoxic [8] 1.35% [at 3.27 µM] | activity change [9] 0.488% [at 3.27 µM, hits give high values] | activity change, negative = cytotoxicity [11] -9.57% [at 3.27 µM] | activity change, negative = cytotoxicity [17] -18.7% [at 3.27 µM] | cAMP activity change [14] 1.76% [at 3.27 µM] | activity change, negative = inhibition [15] 0.876% [at 3.27 µM]

O=C=NC1CCCCC1
inactive: Potency [16] | Potency [3] | Potency [6] | Potency [7] | Potency [8] | Potency [9] | Potency [19] | Potency [20] | Potency [11] | Potency [12] | Potency [17] | Potency [18] | outcome [14] | Potency [15]

CCC1CCC(=O)O1 (configuration not stated)
inactive: Potency [1] | Potency [5] | Potency [6] | Potency [7] | Potency [8] | Potency [9] | Potency [10] | Potency [20] | Potency [11] | Potency [12] | Potency [17] | outcome [14] | Potency [15]
